# Reference: PubChem BioAssay (NCATS)
# Inconclusive results are not listed. Activity calls are given as the source filed them. Unless noted, calls follow the shape of the dose curve; as a rule, active = well fitted curve in the direction sought with a large enough effect; inconclusive = small, poorly fitted or top-dose-only effect, or another doubt; inactive = no such curve, though single readings can be large; an effect the other way counts as inactive or inconclusive.
# What was measured:
# [1] = target: Lysosomal acid glucosylceramidase (Homo sapiens) (UniProt P04062); test: Glucocerebrosidase-p2 (AID 348; in the data active = potency below about 10 µM; also: potency is read from the fitted curve at half-maximal effect); conditions: purified GBA, blue fluorogenic substrate, 40 min
# Lysosomal acid glucosylceramidase (Homo sapiens), sequence (P04062 whole entry, looked up): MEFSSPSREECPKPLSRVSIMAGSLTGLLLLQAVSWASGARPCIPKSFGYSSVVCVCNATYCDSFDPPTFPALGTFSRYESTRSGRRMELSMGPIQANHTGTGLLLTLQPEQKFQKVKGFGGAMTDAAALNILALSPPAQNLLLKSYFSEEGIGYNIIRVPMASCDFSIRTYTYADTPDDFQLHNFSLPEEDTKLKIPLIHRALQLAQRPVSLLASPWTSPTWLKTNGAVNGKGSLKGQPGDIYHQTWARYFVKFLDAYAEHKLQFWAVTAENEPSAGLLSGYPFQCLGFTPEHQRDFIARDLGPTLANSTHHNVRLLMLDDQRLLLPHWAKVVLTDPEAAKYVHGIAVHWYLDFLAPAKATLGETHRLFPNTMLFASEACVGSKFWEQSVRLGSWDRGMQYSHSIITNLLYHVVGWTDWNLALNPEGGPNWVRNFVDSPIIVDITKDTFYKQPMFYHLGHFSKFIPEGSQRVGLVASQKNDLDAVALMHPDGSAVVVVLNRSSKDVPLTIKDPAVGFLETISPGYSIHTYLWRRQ
# Outline: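 Normal human glucocerebrosidase (0.2 nM) with blue fluorogenic substrate (80 uM final) in citrate/phosphate pH 5.9 with 10mM sodium taurocholate, 0.01% tween-20; 40 min RT, NaOH/glycine stop; fluorescence Ex 365/Em 440; AC50 from a titration from 0.6 nM upwards.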
# [2] = AP1 Signaling Pathway (AID 357; active = well fitted curve in either direction with a large enough effect, not every such curve was filed as active;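 also: ME-180 reporter cells stimulated with EGF at its EC50 level; % is scaled to controls: 0 for no effect and ±100 for the full control effect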); conditions: ME-180 AP-1-bla reporter, EGF-induced, beta-lactamase ratio, 5 h; at 7.69 µM (top of the series) unless noted
# Outline: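 Read-out was the 460nm/530nm emission ratio (excitation 405nm) after CCF4 loading for 2.5 hours at room temperature. Cells carried an AP-1-driven beta-lactamase reporter, were stimulated with EC50 EGF plus compound for 5 hours, and AC50 values came from titrations.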
# [3] = target: Cytochrome P450 1A2 (Homo sapiens) (UniProt P05177); test: p450-cyp1a2 (AID 410; calls by dose curve; also: potency is read from the fitted curve at half-maximal effect;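 as to activity change, negative = inhibition: -100% = full effect of reference inhibitor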); conditions: recombinant CYP1A2, luciferin-ME demethylation, luminescence; series mostly up to 57 µM
# Cytochrome P450 1A2 (Homo sapiens), sequence (P05177 whole entry, looked up): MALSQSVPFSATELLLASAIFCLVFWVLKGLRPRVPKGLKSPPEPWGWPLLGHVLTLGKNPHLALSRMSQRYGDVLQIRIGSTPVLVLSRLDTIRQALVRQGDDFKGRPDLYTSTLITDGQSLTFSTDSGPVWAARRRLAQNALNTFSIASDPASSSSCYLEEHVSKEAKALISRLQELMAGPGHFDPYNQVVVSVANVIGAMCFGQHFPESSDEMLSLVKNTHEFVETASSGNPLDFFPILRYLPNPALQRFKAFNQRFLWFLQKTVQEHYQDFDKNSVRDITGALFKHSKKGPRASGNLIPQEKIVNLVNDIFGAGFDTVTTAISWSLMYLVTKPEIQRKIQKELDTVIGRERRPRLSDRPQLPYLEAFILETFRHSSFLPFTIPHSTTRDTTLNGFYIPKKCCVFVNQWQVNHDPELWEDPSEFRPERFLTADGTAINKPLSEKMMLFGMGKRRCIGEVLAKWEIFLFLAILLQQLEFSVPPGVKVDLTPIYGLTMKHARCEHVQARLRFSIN
# Outline: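 Luminescent demethylation readout: Luciferin-ME (100uM, equal to Km) turned over by 20nM CYP1A2 for 60 min at room temperature after NADPH regeneration addition, following 10 min compound preincubation. Normalization used 57 uM furafylline as full inhibition.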
# [4] = NFAT Signaling Pathway (AID 444; active = well fitted curve in either direction with a large enough effect, not every such curve was filed as active;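 also: carbachol stimulus at about its EC50 of 1 µM final; % is scaled to controls: 0 for no effect and ±100 for the full control effect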); conditions: Jurkat NFAT-bla M1, carbachol, beta-lactamase ratio, 5 h; at 7.69 µM (top of the series) unless noted
# Outline: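 Read-out: CCF4 FRET ratio (460 nm/530 nm) after 1 h RT dye loading, used for %activity and AC50 from titration series. Cells: Jurkat NFAT-β-lactamase/M1 line, treated with compound plus 1 uM carbachol for 5 h, 37 °C.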
# [5] = Stat Signaling Pathway (AID 446; active = well fitted curve in either direction with a large enough effect, not every such curve was filed as active;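 also: ME-180 cervical cancer cells given 40 pM IL-6 alongside compound; SIE-controlled beta-lactamase reporter measured as 460/530 nm FRET emission ratio; % is scaled to controls: 0 for no effect and ±100 for the full control effect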); conditions: ME-180 (cervical carcinoma) SIE beta-lactamase reporter, IL-6 stimulated, 5 h; at 7.69 µM (top of the series) unless noted
# Outline: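 Normalization used AC90 stimulation (300 pM IL-6) and AC90 inhibition (125 nM pan-JAK inhibitor at 40 pM IL-6). The underlying signal is SIE-driven beta-lactamase in ME-180 cells after 5 h IL-6 exposure with compound.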
# [6] = target: Glucocorticoid receptor (Homo sapiens) (UniProt P04150); test: GR-GFP Redistribution (AID 450;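 active = compounds whose dose series gives a full or clear partial fitted curve of increased nuclear translocation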; also: potency is read from the fitted curve at half-maximal effect); conditions: U2OS GR-GFP nuclear translocation, laser cytometry, 2 h
# Glucocorticoid receptor (Homo sapiens), sequence (P04150 whole entry, looked up, the tested form may be a part): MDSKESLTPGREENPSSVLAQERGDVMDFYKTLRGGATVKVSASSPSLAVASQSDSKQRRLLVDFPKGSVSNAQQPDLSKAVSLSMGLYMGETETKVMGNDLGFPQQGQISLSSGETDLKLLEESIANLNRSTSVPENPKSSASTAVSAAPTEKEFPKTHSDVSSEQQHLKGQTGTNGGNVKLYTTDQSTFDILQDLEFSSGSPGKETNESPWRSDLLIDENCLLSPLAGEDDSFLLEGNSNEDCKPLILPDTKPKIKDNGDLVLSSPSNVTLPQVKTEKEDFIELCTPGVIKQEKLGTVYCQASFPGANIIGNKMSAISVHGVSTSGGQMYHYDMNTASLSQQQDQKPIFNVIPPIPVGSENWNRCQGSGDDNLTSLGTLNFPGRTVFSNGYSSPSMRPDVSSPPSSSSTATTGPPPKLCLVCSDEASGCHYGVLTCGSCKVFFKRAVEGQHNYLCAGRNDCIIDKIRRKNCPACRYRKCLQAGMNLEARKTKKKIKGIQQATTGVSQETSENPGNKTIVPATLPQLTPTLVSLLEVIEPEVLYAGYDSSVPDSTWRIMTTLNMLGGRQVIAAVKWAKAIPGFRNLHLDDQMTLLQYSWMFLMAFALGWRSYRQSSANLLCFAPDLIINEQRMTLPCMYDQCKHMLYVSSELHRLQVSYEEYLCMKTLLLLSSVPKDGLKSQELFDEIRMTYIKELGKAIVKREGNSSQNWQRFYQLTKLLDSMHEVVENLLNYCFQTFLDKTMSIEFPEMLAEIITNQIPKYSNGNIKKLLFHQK
# [7] = target: Glucocorticoid receptor (Homo sapiens) (UniProt P04150); test: GR-EFC Redistribution (AID 451; calls by dose curve; also: potency is read from the fitted curve at half-maximal effect); conditions: CHO-K1 GR-EFC translocation, beta-gal luminescence, 2 h
# Outline: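 Translocation of GR-ED fusion to nuclear EA restores b-gal, read by luminescence after 1 h room-temperature detection. Engineered CHO-K1 biosensor cells, 1,000/well, exposed 2 h at 37 C to titrations up to 46 uM final.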
# [8] = target: Mitogen-activated protein kinase 10 (Mus musculus) (UniProt Q61831); test: JNK3 AlphaScreen Assay (AID 530; active = well fitted curve in either direction with a large enough effect, not every such curve was filed as active;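 also: kinase came from lysate of stimulated human HepG2 cells; signal reports phosphorylation of biotinylated GST-cJun 1-79 at Ser73 with 10 µM ATP; % is scaled to controls: 0 for no effect and ±100 for the full control effect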); conditions: JNK3 lysate, c-Jun phosphorylation; series mostly up to 57.1 µM
# Outline: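 qHTS titrations with 15 min compound pre-incubation before adding ATP (10 uM final). Read-out: AlphaScreen of Ser73-phosphorylated biotin-GST-cJun using HepG2 lysate JNK3 activated by IL-1β and TNFα.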
# [9] = target: 3',5'-cyclic-AMP phosphodiesterase 4B (Homo sapiens) (UniProt Q07343); test: qHTS Assay for Inhibitors of PDE-IV (AID 607; active = well fitted activation curve with a large enough effect in the main read-out, with a control signal flat, not every such curve was filed as active; also: % of control where 0% means no effect); conditions: HEK293 ACTOne CNG channel cells, membrane potential fluorescence; series mostly up to 22.9 µM
# 3',5'-cyclic-AMP phosphodiesterase 4B (Homo sapiens), sequence (Q07343 whole entry, looked up): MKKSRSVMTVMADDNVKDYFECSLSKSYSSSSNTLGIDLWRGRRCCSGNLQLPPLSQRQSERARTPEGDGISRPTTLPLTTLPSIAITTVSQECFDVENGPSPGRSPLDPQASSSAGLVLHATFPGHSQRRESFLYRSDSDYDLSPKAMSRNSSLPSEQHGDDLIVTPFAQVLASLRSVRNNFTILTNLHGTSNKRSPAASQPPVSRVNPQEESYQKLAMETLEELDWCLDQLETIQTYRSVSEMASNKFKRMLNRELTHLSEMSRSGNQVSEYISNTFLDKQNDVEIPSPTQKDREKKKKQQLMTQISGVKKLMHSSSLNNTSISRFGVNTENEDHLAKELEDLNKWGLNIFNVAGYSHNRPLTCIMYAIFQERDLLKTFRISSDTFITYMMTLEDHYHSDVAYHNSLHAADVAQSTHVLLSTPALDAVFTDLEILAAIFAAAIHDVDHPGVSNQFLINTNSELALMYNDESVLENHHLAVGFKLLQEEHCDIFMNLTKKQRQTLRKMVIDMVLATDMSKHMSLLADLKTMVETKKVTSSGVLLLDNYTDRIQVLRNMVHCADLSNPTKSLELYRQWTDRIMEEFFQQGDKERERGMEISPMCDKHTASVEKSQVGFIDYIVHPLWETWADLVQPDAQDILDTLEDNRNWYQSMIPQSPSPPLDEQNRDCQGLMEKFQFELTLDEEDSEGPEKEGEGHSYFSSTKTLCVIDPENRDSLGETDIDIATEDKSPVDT
# Outline: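 HEK293 ACTOne cells with CNG channel (1000/well), endogenous PDE4; membrane potential dye, compounds up to 22.9 uM final. Fluorescence Ex 535/Em 590; RO 20-1724 (100 uM final) as reference.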
# [10] = target: Cytochrome P450 3A4 (Homo sapiens) (UniProt P08684); test: qHTS Assay for Activators of Cytochrome P450 3A4 (AID 885); conditions: recombinant CYP3A4, Luciferin-PPXE luminescence, 60 min; series mostly up to 57.1 µM; also: nearly all actives have a fitted effect of over 65% in size
# Cytochrome P450 3A4 (Homo sapiens), sequence (P08684 whole entry, looked up): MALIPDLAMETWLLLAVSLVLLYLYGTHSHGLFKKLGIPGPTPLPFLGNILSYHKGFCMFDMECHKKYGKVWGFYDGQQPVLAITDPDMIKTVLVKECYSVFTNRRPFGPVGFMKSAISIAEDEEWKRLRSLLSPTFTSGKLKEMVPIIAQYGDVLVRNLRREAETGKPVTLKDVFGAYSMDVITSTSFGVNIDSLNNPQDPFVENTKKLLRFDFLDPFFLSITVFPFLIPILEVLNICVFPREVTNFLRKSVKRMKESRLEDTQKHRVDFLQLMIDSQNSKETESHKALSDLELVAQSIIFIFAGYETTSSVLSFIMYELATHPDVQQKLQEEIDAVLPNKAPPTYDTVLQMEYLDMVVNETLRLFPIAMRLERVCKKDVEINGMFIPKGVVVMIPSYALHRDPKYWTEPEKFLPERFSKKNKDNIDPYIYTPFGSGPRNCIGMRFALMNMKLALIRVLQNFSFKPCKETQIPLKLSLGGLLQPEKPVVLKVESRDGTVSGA
# Outline: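 Human CYP3A4 dealkylates Luciferin-PPXE to luciferin, which luciferase detection converts to light. Substrate was at its KM (25uM), buffer 200mM KPO4, reaction 60 min at RT.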
# [11] = target: Cytochrome P450 2C19 (Homo sapiens) (UniProt P33261); test: qHTS Assay for Inhibitors and Substrates of Cytochrome P450 2C19 (AID 899); conditions: recombinant CYP2C19, luciferin-H EGE luminescence; series mostly up to 57.1 µM; also: % is scaled to controls: 0 for no effect and ±100 for the full control effect; nearly all actives have a fitted effect of over 60% in size
# Cytochrome P450 2C19 (Homo sapiens), sequence (P33261 whole entry, looked up): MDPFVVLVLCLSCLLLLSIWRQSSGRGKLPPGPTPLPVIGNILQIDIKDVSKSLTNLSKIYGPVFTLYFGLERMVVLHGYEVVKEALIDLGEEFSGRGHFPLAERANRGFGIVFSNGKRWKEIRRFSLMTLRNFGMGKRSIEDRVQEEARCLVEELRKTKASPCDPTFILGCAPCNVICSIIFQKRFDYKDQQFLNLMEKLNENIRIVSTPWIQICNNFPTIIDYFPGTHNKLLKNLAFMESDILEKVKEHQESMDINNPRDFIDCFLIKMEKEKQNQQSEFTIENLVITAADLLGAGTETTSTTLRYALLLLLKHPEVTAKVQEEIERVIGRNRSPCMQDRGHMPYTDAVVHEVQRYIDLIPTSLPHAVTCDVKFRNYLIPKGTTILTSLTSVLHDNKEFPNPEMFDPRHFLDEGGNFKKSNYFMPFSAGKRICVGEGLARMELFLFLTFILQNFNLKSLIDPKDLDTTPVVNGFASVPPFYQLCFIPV
# Outline: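 5nM enzyme + 10uM Luciferin-H EGE (=KM), 50mM KPO4; cpd pin-transferred, 10 min 37C; NADPH regen, 60 min 37C; stopped w/ luciferin detection reagent, 20 min; luminescence. Normalized to 57uM ketoconazole (AC100).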
# [12] = qHTS Assay for Lipid Storage Modulators (AID 1519; calls by dose curve); conditions: Drosophila S3 cells, BODIPY lipid droplet/cell ratio, laser cytometry, cells loaded with oleic acid; for activity change, negative = inhibition: at 57.5 µM (top of the series)
# Outline: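 Cells seeded at 5,000 per well were treated with compounds over a concentration series and loaded with oleic acid (400 uM, as added). Lipid droplet fluorescence (488 nm excitation, 500-530 nm channel) was read by laser-scanning cytometry and normalized to 20 uM Triacsin C.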
# [13] = target: Dual specificity protein kinase CLK4 (Homo sapiens) (UniProt Q9HAZ1); test: qHTS Assay for Inhibitors of CDC-like Kinase 4 (Kinase-Glo Assay) (AID 1770); conditions: recombinant Clk4, Kinase-Glo ATP depletion luminescence; series mostly up to 66.7 µM; also: nearly all actives have a fitted effect of over 65% in size; also: potency is read from the fitted curve at half-maximal effect
# Dual specificity protein kinase CLK4 (Homo sapiens), sequence (Q9HAZ1 whole entry, looked up): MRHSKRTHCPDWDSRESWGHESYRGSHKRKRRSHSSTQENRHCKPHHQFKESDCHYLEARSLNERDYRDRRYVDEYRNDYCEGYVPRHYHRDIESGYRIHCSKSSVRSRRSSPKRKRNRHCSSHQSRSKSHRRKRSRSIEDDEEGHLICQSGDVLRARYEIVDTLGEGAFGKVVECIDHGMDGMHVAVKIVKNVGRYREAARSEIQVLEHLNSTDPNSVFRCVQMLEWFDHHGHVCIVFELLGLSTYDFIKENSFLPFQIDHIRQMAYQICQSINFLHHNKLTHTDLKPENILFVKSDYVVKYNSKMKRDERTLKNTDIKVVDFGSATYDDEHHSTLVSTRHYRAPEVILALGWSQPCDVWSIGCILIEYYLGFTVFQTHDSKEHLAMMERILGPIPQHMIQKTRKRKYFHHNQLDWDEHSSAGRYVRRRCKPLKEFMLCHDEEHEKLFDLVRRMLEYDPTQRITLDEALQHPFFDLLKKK
# Outline: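 Substrate mix (RS peptide 100 uM, ATP 1 uM) dispensed, compound pinned in, then Clk4 added to 25 nM final. Incubated 4.5 h at RT; Kinase-Glo reagent added, luminescence read after 5 min.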
# [14] = target: Dual specificity protein kinase CLK4 (Homo sapiens) (UniProt Q9HAZ1); test: qHTS Assay for Inhibitors of CDC-like Kinase 4 (ADP-FP Assay) (AID 1795); conditions: Transcreener ADP fluorescence polarization; series mostly up to 50 µM; also: nearly all actives have a fitted effect of over 60% in size; also: potency is read from the fitted curve at half-maximal effect
# Outline: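 Clk4 6.25 nM; RS peptide 100 uM; ATP 1 uM; 25 mM Tris pH 7.5, 10 mM MgCl2; 1 h reaction. ADP detected via antibody/orange tracer FP displacement; TG003 positive control.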
# [15] = target: Ubiquitin carboxyl-terminal hydrolase 1 (Homo sapiens) (UniProt O94782); test: Inhibitors of USP1/UAF1: Pilot qHTS (AID 504865); conditions: purified USP1/UAF1, Ub-rhodamine cleavage fluorescence; series mostly up to 54.9 µM;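 also: rhodamine fluorescence freed from ubiquitin-rhodamine substrate followed over time; top concentration of the series differs between compounds; % is scaled to controls: 0 for no effect and ±100 for the full control effect; nearly all actives have a fitted effect of over 35% in size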
# Ubiquitin carboxyl-terminal hydrolase 1 (Homo sapiens), sequence (O94782 whole entry, looked up): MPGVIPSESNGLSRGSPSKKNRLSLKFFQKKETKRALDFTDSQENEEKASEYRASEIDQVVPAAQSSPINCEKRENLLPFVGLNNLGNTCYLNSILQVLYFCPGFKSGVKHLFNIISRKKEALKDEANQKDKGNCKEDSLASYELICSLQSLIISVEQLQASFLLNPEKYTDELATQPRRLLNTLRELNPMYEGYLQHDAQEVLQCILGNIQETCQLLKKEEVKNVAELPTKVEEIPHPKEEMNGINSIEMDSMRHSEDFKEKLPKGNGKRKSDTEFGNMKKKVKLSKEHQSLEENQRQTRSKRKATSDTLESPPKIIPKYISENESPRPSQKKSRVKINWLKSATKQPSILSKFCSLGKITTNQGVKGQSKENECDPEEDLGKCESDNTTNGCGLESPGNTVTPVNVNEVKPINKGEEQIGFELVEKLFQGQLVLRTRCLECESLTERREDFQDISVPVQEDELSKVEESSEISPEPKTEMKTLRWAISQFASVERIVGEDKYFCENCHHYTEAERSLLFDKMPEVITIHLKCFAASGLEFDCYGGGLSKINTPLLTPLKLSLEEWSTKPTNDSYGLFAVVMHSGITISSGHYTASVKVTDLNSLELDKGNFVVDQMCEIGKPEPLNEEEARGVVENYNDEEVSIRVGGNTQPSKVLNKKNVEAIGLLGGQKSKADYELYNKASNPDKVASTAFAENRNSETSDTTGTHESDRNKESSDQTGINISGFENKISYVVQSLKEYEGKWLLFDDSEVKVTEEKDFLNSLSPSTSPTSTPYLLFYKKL
# Outline: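 In 50mM HEPES pH 7.8 containing 0.5mM EDTA, 1mM TCEP, 0.1 mg/ml BSA and 0.01% Tween-20, 1nM USP1/UAF1 is exposed to compound for 15 min, then Ub-Rho (150nM final) is added and fluorescence is read over time.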
# [16] = target: Dual specificity protein kinase CLK4 (Homo sapiens) (UniProt Q9HAZ1); test: qHTS Assay for Inhibitors of CDC-like Kinase 4 (ADP-Glo Assay) (AID 1771); conditions: recombinant CLK4, ADP-Glo luminescence; series mostly up to 80 µM; also: potency is read from the fitted curve at half-maximal effect; nearly all actives have a fitted effect of over 70% in size
# Outline: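 ADP production was read by ADP-Glo luminescence after residual ATP depletion, following 1 h room-temperature reaction of 25 nM Clk4, 1 uM ATP and 100 uM RS peptide with MgCl2, EGTA, DTT and Triton X-100.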
# [17] = target: Cytochrome P450 2D6 (Homo sapiens) (UniProt P10635); test: qHTS Assay for Inhibitors and Substrates of Cytochrome P450 2D6 (AID 891); conditions: recombinant CYP2D6, luciferin-ME EGE luminescence; series mostly up to 57.1 µM; also: potency is read from the fitted curve at half-maximal effect; nearly all actives have a fitted effect of over 60% in size
# Outline: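 Luminescent read-out of luciferin formed by 5 nM human CYP2D6 demethylating 30 uM Luciferin-ME EGE (Km level) over 60 min at room temperature after NADPH regeneration addition. Data normalized to full inhibition by 1.43 uM quinidine.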
# [18] = target: Cytochrome P450 3A4 (Homo sapiens) (UniProt P08684); test: qHTS Assay for Inhibitors and Substrates of Cytochrome P450 3A4 (AID 884); conditions: recombinant CYP3A4, Luciferin-PPXE luminescence; series mostly up to 57.1 µM; also: potency is read from the fitted curve at half-maximal effect; nearly all actives have a fitted effect of over 50% in size
# Outline: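 Luminescent readout of luciferin produced by CYP3A4 (20 nM) dealkylation of Luciferin-PPXE, 25 uM (its KM). NADPH-driven reaction ran 60 min at RT after 10 min compound preincubation; data scaled to 57 uM ketoconazole as 100% inhibition.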
# [19] = measured here: cell count channel max response
# [20] = measured here: lipid channel max response
Compound,Potency [1],"activity change, negative = inhibition [2]",Potency [3],"activity change, negative = inhibition [4]","activity, negative = inhibition [5]",Potency [6],Potency [7],Potency [8],Potency [9],Potency [10],Potency [11],"activity change, negative = inhibition [12]","max response [12, 19] [%]","max response [12, 20] [%]",Potency [13],Potency [14],Potency [15],Potency [16],Potency [17],Potency [18]
Cc1noc(C)c1-c1cncnc1N1CCN(C)CC1,> 11.4 µM (inactive),1.14% (inactive),inactive,-0.298% (inactive),24.7% (inactive),> 46 µM (inactive),> 46 µM (inactive),inactive,inactive,inactive,inactive,-1.64% (inactive),15.1,9.71,inactive,inactive,inactive,,,
N#Cc1cccc(-c2ccc3ncnc(NCCN4CCOCC4)c3c2)c1,> 11.4 µM (inactive),1.43% (inactive),,19.4% (inactive),,> 46 µM (inactive),> 46 µM (inactive),inactive,inactive,,,4.75% (inactive),5.88,7.51,12600 nM (active),,inactive,8.91 µM (active),,
Cc1nc2cnc(Nc3ccccc3)nc2n(C[C@H]2CCCO2)c1=O,> 11.4 µM (inactive),-11% (inactive),,9.56% (inactive),-15.1% (inactive),> 9.22 µM (inactive),> 46 µM (inactive),inactive,inactive,inactive,,-5.71% (inactive),-3,-12.3,,,inactive,22.4 µM (active),,
COc1ccccc1CNc1ncnc2ccc(-c3ccoc3)cc12,,,2.51 µM (active),-7.72% (inactive),-21.5% (inactive),> 46 µM (inactive),> 46 µM (inactive),inactive,,inactive,,-10.7% (inactive),20,4.99,251 nM (active),141 nM (active),inactive,0.316 µM (active),3.16 µM (active),
CN1CCN(c2ncnc3ccc(-c4ccoc4)cc23)CC1,,-22.9% (inactive),,-23.1% (inactive),-0.925% (inactive),> 46 µM (inactive),> 46 µM (inactive),inactive,,,,2.55% (inactive),12.5,2.82,631 nM (active),447 nM (active),inactive,0.794 µM (active),,
COc1ccc(CNc2ncnc3ccc(-c4ccc(C(=O)N(C)C)cc4)cc23)c(OC)c1,> 11.4 µM (inactive),-13.6% (inactive),,28.3% (inactive),-9.48% (inactive),> 46 µM (inactive),> 46 µM (inactive),inactive,,inactive,,1.13% (inactive),11.2,9.92,inactive,inactive,inactive,,,2.51 µM (active)
